Reference: PubChem BioAssay (NCI)
This is part of a sample that, as a whole, favours compounds with a hit. Of some 83,000 tested, about 20% had one in any assay.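 Assay: single dose, 48 h. Readout: percent growth (0 = no net growth; negative = cell death). Active: <10.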 A number with no mark means an inactive call. The source made the active and inactive calls.

tested on: OVCAR-8 ovarian; experiment: NCI-60 one-dose screen, 48 h (100 = growth as untreated, 0 = no growth, -100 = all killed); settings: 10 µM

SMILES	growth
C/C=C/C1=CN2C(=O)c3cc(OC4OC(C)C(NC)C(C)(O)C4O)c(C)c(O)c3N=C[C@@H]2C1 (stereo partly drawn)	9.18% (active)
CNC(=O)c1c(I)c(NC(C)=O)c(I)c(C(=O)O)c1I	103%
COc1ccc(Nc2cnc3cc(NS(=O)(=O)c4ccc(C)cc4)ccc3n2)cc1	82.1%
COc1cc(-c2nn(-c3ccc(NC(=O)NCCCNC(=O)c4ccccc4)cc3)cc2-c2ccncc2)ccc1Cl	20.6%
OCC1OC(n2ccc3c(NO)ncnc32)C(O)C1O (stereo not drawn)	-32.5% (active)
C[C@]12CC[C@@H]3c4ccc(OS(=O)(=O)O)cc4CC[C@H]3[C@@H]1CC[C@@H]2NS(=O)(=O)c1ccc(-c2ccccc2)cc1	67.6%
CCN1CCN(CCC(=O)Nc2cccc(-n3cc(-c4ccncc4)c(-c4ccc(Cl)c(OC)c4)n3)c2)CC1	24.2%
COc1ccc(-c2nnc(SCC(=O)Nc3ccc(C(=O)/C=C/c4ccccc4)cc3)n2-c2ccccc2)cc1OC	51.3%

tested on: OVCAR-5 ovarian; experiment: as above; settings: 10 µM

SMILES	growth
COc1ccc(-c2onc(N)c2-c2cc(OC)c3c(c2)OCO3)cc1	51.3%
C[C@]12CC[C@@H]3c4ccc(O)cc4CC[C@H]3[C@@H]1CC[C@@H]2NS(=O)(=O)c1ccc(C(F)(F)F)cc1	90.5%
O=C(CSc1nnc(-c2ccc(Cl)cc2)o1)Nc1ccc(C(=O)/C=C/c2ccc(Cl)cc2)cc1	110%
Cc1cc(CCNC=O)c(C)c2c1sc1ccccc12	82.4%
COc1cc2cc(Oc3ccc(NC(=O)c4ccc(Cl)c(C(F)(F)F)c4)cc3)c(C)nc2cc1OC	51.3%
CC(C)(C)c1ccc(S(=O)(=O)N[C@H]2CC[C@H]3[C@@H]4CCc5cc(O)ccc5[C@H]4CC[C@]23C)cc1	92.7%
COc1cc2cc(Oc3ccc(NC(=O)c4cccc(C(F)(F)F)c4)cc3)c(C)nc2cc1OC	70.2%
COc1ccc(/C=C2\CCCC3=C2NC(N)=NC3c2ccc(OC)c(OC)c2)cc1OC (stereo not drawn)	74.4%
Cc1c(Cl)cccc1NC(=O)CN1CCOCC1	111%
CC(C)(C)OC(=O)N1CCc2c(sc3ncnc(N/N=C/c4ccc(Br)cc4)c23)C1	77.6%
CCCCc1oc2ccccc2c1C(=O)c1cc(I)c(OCCN(CC)CC)c(I)c1	-36% (active)
CCc1c2c(nc3ccc(OC(=O)N4CCC(N5CCCCC5)CC4)cc13)-c1cc3c(c(=O)n1C2)COC(=O)[C@]3(O)CC	70.4%
NS(=O)(=O)Oc1ccc(-c2ccc3sccc3c2)cc1	88.8%
O=C(Nc1ccc(OS(=O)(=O)c2ccccc2)cc1)C1CCCCC1	100%
S=c1cnc2ccccc2[nH]1	104%
COc1cc(-c2nn(-c3cccc(NC(=O)NCCNC(=O)c4cccc(C(F)(F)F)c4)c3)cc2-c2ccncc2)ccc1Cl	85.1%
C[C@@H](O)[C@H]1C(=O)N2C(C(=O)O)=C(SCCN=CN)C[C@H]12	3.52% (active)
CC[C@@H](C(=O)[C@@H](C)[C@@H](O)[C@H](C)[C@@H]1O[C@@H]([C@@H](CC)C(=O)O)CC[C@@H]1C)C1O[C@]2(C=CC(=O)[C@]3(CC[C@@](C)([C@H]4CC[C@](O)(CC)[C@H](C)O4)O3)O2)[C@H](C)C[C@@H]1C (stereo partly drawn)	56.1%
CCC(c1ccc(OC)cc1)C(CC)c1ccc(O)c(CN2CCN(C)CC2)c1 (stereo not drawn)	80.4%
COc1ccc(C(=O)N2C=Cc3ccccc3C2C#N)cc1 (stereo not drawn)	102%

SMILES	growth
Cc1cc(SC#N)cc(C(C)(C)C)c1O	88.4%
COc1ccc(-c2n[nH]nc2-c2cc(OC)c3c(c2OC)OCO3)cc1	44.2%
CN1C(C(=O)Nc2ccccn2)=C(O)c2sc(Cl)cc2S1(=O)=O	104%
Clc1ccc2c(c1)C(N1CCNCC1)=Nc1ccccc1O2	69%
CC(C)(C)c1ccc(S(=O)(=O)N[C@H]2CC[C@H]3[C@@H]4CCc5cc(O)c([N+](=O)[O-])cc5[C@H]4CC[C@]23C)cc1	95.9%
COc1cc(-c2csc(NC(=O)Nc3ccc(Cl)c(C(F)(F)F)c3)n2)cc(OC)c1OC	18.4%
Brc1ccc2c(c1)-c1ccccc1C1=NCCN12	-8.25% (active)
CC(C)N(CCOc1cccc(-c2nc3sccn3c2-c2ccnc(S(C)(=O)=O)n2)c1)C(C)C	115%
Cc1ccc(/C=C/C(=O)C(=O)/C=C/c2ccc(C)cc2)cc1	97.8%
O=C(Nc1cc(Cl)cc2c1-c1ccc(Cl)cc1C2O)C(Cl)Cl (stereo not drawn)	94.8%
COc1cc(Cc2cc(-c3ccccc3)n[nH]c2=O)cc(OC)c1OC	93.1%
Cc1cc(C(C#N)c2ccc(Cl)cc2)c(Cl)cc1NC(=O)c1cc(I)cc(I)c1O (stereo not drawn)	87.8%
C/C=C/C1=CN2C(=O)c3cc(OC4OC(C)C(NC)C(C)(O)C4O)c(C)c(O)c3N=C[C@@H]2C1 (stereo partly drawn)	-1.31% (active)
CNC(=O)c1c(I)c(NC(C)=O)c(I)c(C(=O)O)c1I	113%
COc1ccc(Nc2cnc3cc(NS(=O)(=O)c4ccc(C)cc4)ccc3n2)cc1	95.9%
COc1cc(-c2nn(-c3ccc(NC(=O)NCCCNC(=O)c4ccccc4)cc3)cc2-c2ccncc2)ccc1Cl	53%
OCC1OC(n2ccc3c(NO)ncnc32)C(O)C1O (stereo not drawn)	-3.92% (active)
C[C@]12CC[C@@H]3c4ccc(OS(=O)(=O)O)cc4CC[C@H]3[C@@H]1CC[C@@H]2NS(=O)(=O)c1ccc(-c2ccccc2)cc1	113%
CCN1CCN(CCC(=O)Nc2cccc(-n3cc(-c4ccncc4)c(-c4ccc(Cl)c(OC)c4)n3)c2)CC1	37.6%
COc1ccc(-c2nnc(SCC(=O)Nc3ccc(C(=O)/C=C/c4ccccc4)cc3)n2-c2ccccc2)cc1OC	104%
